Compound activity deposited in PubChem BioAssay by National Center for Advancing Translational Sciences (NCATS).
IL-1B inflam inh: inhibitors of inflammasome signaling (IL-1 beta secretion); THP-1 LPS/ATP IL-1B secretion, AlphaLISA, 16 h; hits give low values; activity change, % at 57.5 µM; 360,000 tested, 4.7% active; AID 743279; in the data active = activity change below about -50%; inconclusive = mostly about -30% to -49%
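THP-1 cells pretreated 1 hr with compounds (up to 57.5 uM final), then stimulated with LPS (250 ng/mL final) plus ATP (1.25 mM final); secreted IL-1B measured by AlphaLISA after 16 hr, decreased signal indicating inhibition.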
Giardia kill: kills Giardia lamblia | Giardia lamblia trophozoite viability | activity change, % at 7.66 µM, hits read low | 340,000 tested, 0.15% active; in the data active = activity change below about -80%; inconclusive = between about -30% and that limit;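 note: parasites exposed to compound for two days anaerobically before the ATP read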
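Viability, read as ATP luminescence: trophozoites at 100 cells/well, compound added, 48 hrs anaerobic at 37 deg C, then 15-30 min room-temperature development before reading.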
ELG1 DNA repair: inhibitors of ELG1-dependent DNA repair in HEK293T cells; HEK293T ELG1-luciferase reporter, luminescence, 16 h; DNA damage induced by 5-fluorouridine; Potency, µM (highest dose often 46.1 µM), for the others: at the highest dose activity change, negative = inhibition, actives largely listed as inhibitors; 330,000 tested, 2.3% active; AID 504467; note: potency is the fitted concentration of half-maximal effect; nearly all actives have a fitted effect of over 55% in size
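DMSO vehicle served as the neutral condition. Each well held 2,000 cells given 5-fluorouridine plus compound; after 16 hr at 37 °C/5% CO2, ONE-Glo was added and luciferase measured 30 min later.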
TDP1 block: blocks human tyrosyl-DNA phosphodiesterase 1; 350,000 tested, 0.28% active; recombinant TDP1, AlphaScreen DNA substrate cleavage; Potency, µM (titrated, usually from 130 µM), for the others: at the highest dose activity change, negative = inhibition, hits mostly inhibitors; Q9NUW8; note: potency is the fitted concentration of half-maximal effect; nearly all actives have a fitted effect of over 40% in size
Target sequence (Q9NUW8 whole entry, looked up): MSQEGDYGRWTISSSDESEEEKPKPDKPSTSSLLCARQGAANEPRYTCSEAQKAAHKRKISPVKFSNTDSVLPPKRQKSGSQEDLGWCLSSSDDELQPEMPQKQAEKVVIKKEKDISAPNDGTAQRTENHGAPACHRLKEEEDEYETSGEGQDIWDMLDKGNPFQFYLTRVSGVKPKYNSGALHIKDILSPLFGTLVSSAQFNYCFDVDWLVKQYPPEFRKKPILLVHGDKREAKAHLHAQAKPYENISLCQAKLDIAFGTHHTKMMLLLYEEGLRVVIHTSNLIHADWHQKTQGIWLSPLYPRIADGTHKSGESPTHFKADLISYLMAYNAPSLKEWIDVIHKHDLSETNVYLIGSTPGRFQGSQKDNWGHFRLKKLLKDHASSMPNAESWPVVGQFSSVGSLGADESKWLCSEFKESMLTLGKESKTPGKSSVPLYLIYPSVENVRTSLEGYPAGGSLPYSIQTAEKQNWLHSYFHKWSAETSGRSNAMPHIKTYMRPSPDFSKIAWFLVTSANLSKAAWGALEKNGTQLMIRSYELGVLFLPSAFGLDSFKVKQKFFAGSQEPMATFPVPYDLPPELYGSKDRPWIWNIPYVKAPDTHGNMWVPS
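Signal: AlphaScreen proximity between streptavidin donor and anti-FITC acceptor beads on intact substrate. Reaction: Tdp1 1 nM, substrate 15 nM final, 5 min RT after 15 min compound preincubation.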
DT40 TDP1 CPT: DT40-hTDP1 cell growth loss with CPT; Potency, µM (titrated, usually from 46.2 µM), for inactives: at the top dose activity change, negative = growth inhibition, most hits filed as inhibitors; 420,000 tested, 12% active; chicken DT40 Tdp1-/-;hTDP1 cells + 20 nM CPT, ATP luminescence, 48 h; AID 686979; note: potency is the fitted concentration of half-maximal effect; nearly all actives have a fitted effect of over 55% in size
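Cell growth measured by CellTiter-Glo luminescence after a minimum 48 h, 37 C compound exposure with 20 nM CPT in Tdp1-knockout DT40 cells stably expressing hTDP1, seeded 400/well; qHTS titration format.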
TDP1 cell noCPT: qHTS for Inhibitors of human tyrosyl-DNA phosphodiesterase 1 (TDP1): qHTS in cells in absence of CPT. DT40 Tdp1-/- hTDP1 cells, no CPT, ATP luminescence, 48 h. Potency, µM (titrated, usually from 46.2 µM), inactives show top-dose activity change, negative = growth inhibition, usual class: inhibitors. 420,000 tested, 15% active. AID 686978, 2013; note: potency is the fitted concentration of half-maximal effect; nearly all actives have a fitted effect of over 55% in size
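Compound effects on proliferation are scored in DT40 Tdp1-/-;hTDP1 cells in the absence of CPT. ATP levels (CellTiter-Glo luminescence) are recorded after a ≥48 hr, 37 °C incubation.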
Starred values were filed as active, the others as inactive; ? = inconclusive; nt = no result given. An excerpt weighted towards active compounds, which were near 19% of everything screened. Unless noted, calls come from the whole dose curve; as a rule, active = well fitted curve in the direction sought with a large enough effect; inconclusive = small, poorly fitted or top-dose-only effect, or another doubt; inactive = no such curve, though single readings can be large; an effect the other way counts as inactive or inconclusive. % is set by controls: 0 for no effect and ±100 for the full control effect.

SMILES | IL-1B inflam inh | Giardia kill | ELG1 DNA repair | TDP1 block | DT40 TDP1 CPT | TDP1 cell noCPT
Cc1cc(C(=O)CSc2nc3ccccc3[nH]2)c(C)n1C | -4.5 | 19.4 | ? | 11.4% | ? | ?
CCOC(=O)C1CCN(C(=O)Nc2c(-c3ccccc3)noc2C)CC1 | 15.0 | 10.4 | 0.2% | nt | 12.3% | 0.0%
Cc1nc(CSc2n[nH]c(=O)n2-c2cccc(F)c2)cs1 | 15.8 | 4.9 | -4.5% | 2.6% | 10.4% | -1.0%
COc1cc(/C=C2\SC(=S)N(CCC(=O)Nc3ccc(O)cc3)C2=O)cc(OC)c1OC | 36.7 | 16.1 | 23.1µM* | nt | ? | 16.4µM*
O=C(COC(=O)c1ccccc1-c1nc2ccccc2s1)Nc1ccccc1C(F)(F)F | 16.8 | 1.0 | 23.1µM* | -5.5% | 3.3% | -2.1%
NC(c1ccccc1)c1csc(NC(=O)NCCc2ccccc2)n1 (centres undefined) | -62.9* | nt | nt | nt | ? | ?
Cc1ccccc1C(=O)Nc1ccc(Cl)cn1 | -1.5 | -13.5 | ? | 0.0% | 16.4µM* | 20.6µM*
Cc1nc2c(o1)C(=O)c1ccccc1C2=Nc1ccccc1 | -100.3* | -100.7* | nt | nt | 2.31µM* | 2.06µM*
CSc1ccc(Cl)c(C(=O)NCc2ccco2)c1 | -14.5 | -7.8 | 11.4% | -1.0% | 16.4µM* | ?
Cc1cc(C)c2cccnc2c1O | nt | nt | nt | nt | 1.26µM* | 1.12µM*
COC(=O)c1c(NC(=O)Cc2ccccc2)sc2c1CC(C)(C)NC2(C)C | ? | -3.2 | -1.1% | nt | ? | ?
O=C(Nc1ccccc1Sc1ccccc1)c1cnn2c1NC(=C1CC1)C=C2C(F)F | nt | -7.2 | nt | nt | 15.8µM* | ?
N=c1n(CCN2CCOCC2)c2ccccc2n1CC(=O)c1ccc(Cl)c(Cl)c1 | -6.7 | -0.3 | ? | -6.7% | ? | 18.4µM*
CCCCCCSc1cc(-c2nc3cc(C)ccn3c2NC2CCCCC2)ccc1OC | -21.2 | 29.5 | ? | 3.5% | ? | 16.4µM*
CCCS(=O)(=O)N1CCC(C(=O)NCCCN2CCC(Cc3ccccc3)CC2)CC1 | 10.8 | -9.2 | 8.6% | 6.8% | -11.6% | -10.8%
CCOC(=O)CSc1ncnc2c1c(-c1ccccc1)cn2-c1ccc(OC)cc1 | 24.3 | -12.1 | 1.8% | 0.0% | -2.6% | -10.1%
Cc1ccc(/C=N/NC(=O)Cc2ccc(Cl)cc2)c(O)c1 | 65.5 | 6.6 | -25.5% | 50.1µM* | 16.4µM* | 20.6µM*
Cc1ccc2c(c1)C(c1ccccc1)N(C(=O)c1ccc(S(=O)(=O)N3CCCC3)cc1)CC(=O)N2 (centres undefined) | nt | nt | nt | 5.9% | ? | ?
CC(C)(C)OC(=O)Cc1nnc(C(C(=O)OCc2ccccc2)c2ccccc2)s1 (centres undefined) | nt | nt | nt | -5.1% | nt | nt
Cc1ccc(-n2c(=O)c3c(cnn3C)n(CC(=O)Nc3cccc(C)c3)c2=O)cc1 | nt | nt | nt | 2.9% | -25.8% | ?
Cn1c(SCC(=O)c2ccc3c(c2)NC(=O)CO3)nc2ccccc21 | 43.0 | 12.7 | -6.0% | -4.8% | ? | ?
Cc1ccccc1CC1(CO)CCCN(C(=O)c2ccc(F)cc2)C1 (centres undefined) | -12.7 | -16.4 | 0.0% | 0.0% | ? | ?
